Source: PubChem
The list is not random: actives were taken first. Their share in the collection is about 12%.
AMA1 RON2 block: AMA1-RON2 (P. falciparum) interaction inhibition | Potency, µM (series often up to 58.2 µM), for the others: at the highest dose activity change, negative = inhibition, most hits filed as inhibitors | hit rate 0.2% among 360,000 | AID 720542 | AlphaScreen AMA1-biotinylated RON2 peptide binding;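 further: 0% = vehicle wells and -100% = peptide control; nearly all actives have a fitted effect of over 45% in size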
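AMA1 (3D7) with his tag at 25 nM final met compounds first, then biotinylated RON2 peptide at 25 nM; detection used donor plus acceptor beads, 10 µg/mL apiece, read by AlphaScreen after 30 min at room temperature.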
HCV inh: inhibitors of hepatitis C virus infection; Huh7.5.1 HCVcc-Cre infection, luciferase reporter, 44 h; hit rate 3.4% among 340,000; Potency, µM (top dose mostly 41.8 µM), inactives show at the highest dose activity change, negative = inhibition, actives largely listed as inhibitors; AID 651820; further: on the % scale 0 is the no-effect control and ±100 the full control effect
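Seed cells (1,000/well) for 4 h; treat with compound and infect with HCVcc-Cre, moi about 0.5. Incubate 44 h, then detect luciferase activity.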
NS1 function inh: inhibitors of influenza NS1 protein function; Potency, µM (top dose mostly 46.1 µM), inactives show at the highest dose activity, positive = more growth; hit rate 0.4% among 270,000; calls by dose curve; further: actives are rising curves; nearly all actives have a fitted effect of over 50% in size
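A cell-based growth assay was used: compounds that relieve NS1-induced slow growth of budding yeast raise OD600. Assay medium was yeast nitrogen base with ammonium sulphate and -URA supplement, pH 6.0, with 2% galactose.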
Pf growth 96h: P. falciparum growth inhibition at 96 hours | hit rate 6.9% among 320,000 | P. falciparum luciferase reporter growth, 96 h | Potency, µM (top dose mostly 28.7 µM), for inactives: at the top dose activity change, negative = inhibition, most hits filed as inhibitors; further: on the % scale 0 is the no-effect control and ±100 the full control effect
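Readout is luminescence from an integrated firefly luciferase in P. falciparum. Red cells, 2% hematocrit and 0.05% parasitemia final, were cultured with compound through two parasite generations (96 hours) at 37 C, 5% CO2.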
SARS PLpro yeast: blocks SARS-CoV papain-like protease in a yeast assay; S. cerevisiae expressing SARS-CoV PLpro, growth rescue; Potency, µM (doses to about 32.9 µM), for the others: top-dose activity, positive = growth rescue, usual class: activators; hit rate 0.19% among 330,000; AID 485353; calls by dose curve; further: 0% is about no effect; nearly all actives have a fitted effect of over 55% in size
Pf growth 48h: inhibits P. falciparum growth in the first generation, 48 h; P. falciparum luciferase growth in erythrocytes, 48 h; hit rate 5.9% among 310,000; Potency, µM (titrated, usually from 28.7 µM), inactives show top-dose activity change, negative = inhibition, most hits filed as inhibitors; further: on the % scale 0 is the no-effect control and ±100 the full control effect
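Erythrocytes infected with P. falciparum carrying an integrated firefly luciferase reporter (2% hematocrit, 0.1% parasitemia final) were exposed to compounds in RPMI 1640 with 0.5% Albumax at 37 C, 5% CO2. Growth inhibition was scored as reduced luminescence.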
An asterisk follows results filed as active. Unless noted, the call rests on the fitted dose curve; in most records, active means well fitted curve in the direction sought with a large enough effect; inconclusive means small, poorly fitted or top-dose-only effect, or another doubt; inactive means no such curve, though single readings can be large; an effect the other way counts as inactive or inconclusive. Potency means the concentration at half of the fitted maximal effect.

`COc1cc(S(=O)(=O)NCC(c2ccco2)N2CCCCC2)ccc1NC(C)=O` (stereo unspecified) gave AMA1 RON2 block -10%, HCV inh -15%, Pf growth 96h -21%, SARS PLpro yeast 3% and Pf growth 48h inconclusive.
Screening COc1cc(NC(=O)C2CCN(S(=O)(=O)c3ccc(N4CCCC4=O)cc3)CC2)cc(OC)c1 returned AMA1 RON2 block -10%, HCV inh -9%, NS1 function inh 4%, Pf growth 96h 9.3µM*, SARS PLpro yeast 3% and Pf growth 48h -27%.
COCc1nc(-c2ccc(-c3ccccc3)nc2OC)no1 was read as AMA1 RON2 block -2%, HCV inh 14µM*, NS1 function inh -14%, Pf growth 96h inconclusive, SARS PLpro yeast -25% and Pf growth 48h 142%.
For COc1ccc(-c2cc(C)no2)cc1S(=O)(=O)Nc1ccccc1 the results were AMA1 RON2 block -1%, HCV inh inconclusive, NS1 function inh -5%, Pf growth 96h inconclusive, SARS PLpro yeast 0% and Pf growth 48h inconclusive.
Screening COc1ccc(-n2c(N)c(C(=O)NCc3ccco3)c3nc4ccccc4nc32)cc1 returned AMA1 RON2 block 30%, HCV inh inconclusive, NS1 function inh 18%, Pf growth 96h inconclusive, SARS PLpro yeast 5% and Pf growth 48h inconclusive.
`CCc1cc2c(SCC(=O)N(C)C3CCS(=O)(=O)C3)ncnc2s1` (stereo unspecified) gave AMA1 RON2 block -30%, HCV inh 17%, NS1 function inh -3%, Pf growth 96h -7%, SARS PLpro yeast 0% and Pf growth 48h -19%.
Screening O=C(Nc1ccccc1SC(=O)c1ccccc1)c1ccccc1 returned AMA1 RON2 block -19%.
COc1ccc(-c2cc(C)no2)cc1S(=O)(=O)N(C)Cc1ccco1 was read as AMA1 RON2 block -2%, HCV inh inconclusive, NS1 function inh -16%, Pf growth 96h -14%, SARS PLpro yeast -9% and Pf growth 48h 17%.
Screening O=[N+]([O-])c1ccc(-n2cnc3ccccc32)c([N+](=O)[O-])c1 returned AMA1 RON2 block -5%, HCV inh inconclusive, Pf growth 96h 38%, SARS PLpro yeast -5% and Pf growth 48h inconclusive.
`O=C(Nc1ccccc1N1CCCCC1)C1CCN(S(=O)(=O)c2ccccc2C(F)(F)F)CC1` gave AMA1 RON2 block inconclusive, HCV inh inconclusive, Pf growth 96h inconclusive and Pf growth 48h 9.3µM*.
Screening O=C1C=C(O)c2c(O)cc(O)c(O)c2C1=O returned AMA1 RON2 block 1µM* and HCV inh inconclusive.
For Clc1ccccc1CN1CCNCC1 the results were AMA1 RON2 block -3%, HCV inh -14%, NS1 function inh 12%, Pf growth 96h 8.3µM*, SARS PLpro yeast -1% and Pf growth 48h 21%.
Screening CCC(C)C(NC(=O)c1ccccc1NC(=O)c1ccc(OC)cc1)C(=O)NCCCn1ccnc1 (stereo unspecified) returned AMA1 RON2 block -3%, HCV inh -21%, NS1 function inh -11%, Pf growth 96h inconclusive, SARS PLpro yeast 3% and Pf growth 48h inconclusive.
Screening CCOC(=O)C1CCN(C(=O)c2oc3ccc(S(=O)(=O)N4CC(C)CC(C)C4)cc3c2C)CC1 (stereo unspecified) returned AMA1 RON2 block -6%, HCV inh 4.5µM*, NS1 function inh -10%, Pf growth 96h 31%, SARS PLpro yeast -9% and Pf growth 48h 2.3µM*.
`CC(O)CNc1nc2ccccc2n1-c1ncnc2sc3c(c12)CCC3` (stereo unspecified) gave AMA1 RON2 block -10%, HCV inh inconclusive, NS1 function inh -1%, Pf growth 96h 4.1µM* and SARS PLpro yeast -6%.
`CCN(CC)CCNc1ncnc2c1sc1nc(N3CCOCC3)c3c(c12)CC(C)(C)SC3` gave AMA1 RON2 block 13%, HCV inh 11%, NS1 function inh 13%, Pf growth 96h 5.2µM*, SARS PLpro yeast 5% and Pf growth 48h inconclusive.
For CCN(CC)CCNC(=O)c1ccc(NC(=O)c2cccc(-n3cnnn3)c2)cc1 the results were AMA1 RON2 block 2%, HCV inh 37%, Pf growth 96h inconclusive, SARS PLpro yeast -2% and Pf growth 48h inconclusive.
`COc1ccc(NC(=O)C2CCCN2S(=O)(=O)c2cccc3nsnc23)c(OC)c1` (stereo unspecified) gave AMA1 RON2 block 2%, HCV inh 5%, NS1 function inh 11%, Pf growth 96h 10µM*, SARS PLpro yeast 4% and Pf growth 48h inconclusive.
O=C(CN1CCN(c2ccc(F)cc2)CC1)N1N=CCC1c1ccccc1 (stereo unspecified) was read as AMA1 RON2 block -9%, HCV inh 11µM*, NS1 function inh -6%, Pf growth 96h inconclusive, SARS PLpro yeast 2% and Pf growth 48h 1%.
For CCOC(=O)CN1C(=O)C(=O)N(Cc2ccccc2F)C1=O the results were AMA1 RON2 block -9%, HCV inh 11%, NS1 function inh 3%, Pf growth 96h -10%, SARS PLpro yeast 15% and Pf growth 48h -1%.
`CC(=O)O[C@H]1C[C@@]2(C)[C@@H](C[C@@H](O)[C@H]3[C@@]4(C)CC[C@@H](O)[C@@H](C)[C@@H]4CC[C@@]32C)/C1=C(\CCC=C(C)C)C(=O)O` gave AMA1 RON2 block -6%, HCV inh inconclusive, Pf growth 96h inconclusive and Pf growth 48h 12µM*.
Screening CNc1ccccc1C(C)(C)c1cc(-c2cccc(Br)c2)no1 returned AMA1 RON2 block -2%, HCV inh inconclusive, Pf growth 96h inconclusive, SARS PLpro yeast -11% and Pf growth 48h inconclusive.
`CCOC(=O)C1CCCN(c2nc3ccccc3nc2C(C#N)C(=O)OCC)C1` (stereo unspecified) gave AMA1 RON2 block -6%, HCV inh inconclusive, NS1 function inh -31%, Pf growth 96h 7.4µM*, SARS PLpro yeast -1% and Pf growth 48h inconclusive.
`O=C(Nc1ccc(C(F)(F)F)cc1)C1CCN(S(=O)(=O)c2ccc(N3CCCC3=O)cc2)CC1` gave AMA1 RON2 block -12%, HCV inh inconclusive, NS1 function inh 0%, Pf growth 96h inconclusive, SARS PLpro yeast 17% and Pf growth 48h inconclusive.
O=C(COC(=O)Cc1ccsc1)Nc1ccc(Br)cc1F was read as AMA1 RON2 block -1%, HCV inh -10%, Pf growth 96h 24%, SARS PLpro yeast 0% and Pf growth 48h 31%.
For O=C(O)CCC1(CCC(=O)O)c2ccccc2-c2ccccc21 the results were AMA1 RON2 block 14%, HCV inh 18%, NS1 function inh 28%, Pf growth 96h 6.6µM*, SARS PLpro yeast 1% and Pf growth 48h -6%.
Screening Cc1ccc(O)c(-c2cc(C(=O)NCc3ccc4c(c3)OCO4)[nH]n2)c1 returned AMA1 RON2 block 74%, HCV inh -6%, NS1 function inh -2%, Pf growth 96h 0%, SARS PLpro yeast -5% and Pf growth 48h -2%.
